# Results reported in PMC4336329 (PLoS ONE, 2015).
# In all, about 310,000 compounds went through this assay and about 14,000 (4.5%) showed an effect of 50% or more. The effect is printed as a negative number. The sample as a whole holds a higher share of strong results than the screen did.
# Biological target: human ether-à-go-go-related gene (hERG) potassium channel (human, UniProt Q12809)
# Experiment: primary screen, population patch clamp on CHO cells stably expressing hERG; higher = less effect of the substance
# 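Further: peak tail current of the secondary pulse compared with the same well before compound.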
# human ether-à-go-go-related gene (hERG) potassium channel, sequence (Q12809 whole entry, looked up): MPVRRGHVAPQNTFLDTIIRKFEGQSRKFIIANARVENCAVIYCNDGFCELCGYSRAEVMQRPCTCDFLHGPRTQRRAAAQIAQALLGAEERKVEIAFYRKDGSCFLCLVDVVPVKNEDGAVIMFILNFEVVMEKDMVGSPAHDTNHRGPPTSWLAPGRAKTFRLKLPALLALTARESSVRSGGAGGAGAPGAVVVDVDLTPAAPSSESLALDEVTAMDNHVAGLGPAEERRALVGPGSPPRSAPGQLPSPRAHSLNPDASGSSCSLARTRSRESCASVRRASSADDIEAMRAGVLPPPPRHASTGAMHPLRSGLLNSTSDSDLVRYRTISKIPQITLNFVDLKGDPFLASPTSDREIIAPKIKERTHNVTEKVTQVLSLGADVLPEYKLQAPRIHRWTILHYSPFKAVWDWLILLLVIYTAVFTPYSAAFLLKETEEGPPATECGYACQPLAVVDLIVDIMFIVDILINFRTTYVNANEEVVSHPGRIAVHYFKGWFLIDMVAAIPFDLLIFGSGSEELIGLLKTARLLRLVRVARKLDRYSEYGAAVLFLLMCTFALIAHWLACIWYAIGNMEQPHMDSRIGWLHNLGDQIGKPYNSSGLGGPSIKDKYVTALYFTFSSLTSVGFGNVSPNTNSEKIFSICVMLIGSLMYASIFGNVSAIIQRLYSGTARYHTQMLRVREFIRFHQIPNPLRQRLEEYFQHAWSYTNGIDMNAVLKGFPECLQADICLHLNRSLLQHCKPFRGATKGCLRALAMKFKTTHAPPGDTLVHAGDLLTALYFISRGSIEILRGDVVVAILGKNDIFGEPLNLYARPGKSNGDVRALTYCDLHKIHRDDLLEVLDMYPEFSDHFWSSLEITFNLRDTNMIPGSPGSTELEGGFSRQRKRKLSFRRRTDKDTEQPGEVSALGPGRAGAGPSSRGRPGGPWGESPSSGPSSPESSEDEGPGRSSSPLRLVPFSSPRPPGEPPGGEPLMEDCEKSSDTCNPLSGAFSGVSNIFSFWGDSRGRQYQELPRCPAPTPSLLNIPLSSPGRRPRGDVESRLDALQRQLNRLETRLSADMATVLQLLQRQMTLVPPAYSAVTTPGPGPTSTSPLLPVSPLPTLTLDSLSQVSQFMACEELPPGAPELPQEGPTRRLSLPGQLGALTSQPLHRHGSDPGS
row,SMILES,"hERG current change (%, negative = inhibition) at 10uM [%]"
1,O=C1Nc2cc(C(=O)NCCN3CCCCCC3)ccc2S/C1=C\c1ccccc1,-43.9
2,O=C(Nc1ccc(Cl)c(Cl)c1)NC1CCS(=O)(=O)C1 (centres unmarked),-8.07
3,Cc1cc(C)n2nc(C(=O)OCC(=O)N3CC(C)CC(C)C3)nc2n1 (centres unmarked),15.4
4,COC(=O)N1CCN(c2ccc(OC)cc2)CC1,4.33
5,CCOC(=O)c1oc2cc(O)c(CC)cc2c(=O)c1-c1cscn1,2.56
6,COc1ccc(CNC(=O)c2ccc3c(=O)n(CCCN4CCCC4=O)c(=S)[nH]c3c2)cc1,19
7,CCC(C)N=C1Sc2nc3ccc(C)cc3cc2CN1CCOC (centres unmarked),-79
8,COC(CNC(=O)CNC(=S)N(CCCN1CCOCC1)Cc1cccs1)OC,6.42
9,CC(C)(C)NC(=O)NC(=O)CSc1ccc(S(=O)(=O)N2CCCCC2)cn1,-13.5
10,CCCCc1ccc(NC(=O)CC(C)C)cc1,-6.78
11,COc1ccc(C(=O)C2CN(c3ccccc3)CC2c2ccc(Cl)cc2)cc1 (centres unmarked),-4.84
12,O=C(Nc1ccc(Cl)cc1)NC1CCCC1Cc1ccco1 (centres unmarked),-15.3
13,CC(=O)c1ccc(OCC(C)C)c(CC(C(N)=O)C(N)=O)c1,19.2
14,CC(C)=C1C2CCC1C(C(=O)Nc1sc(C)c(-c3ccc(C(C)C)cc3)c1C(N)=O)C2C(=O)O (centres unmarked),-22.5
15,CCOC(=O)CSc1nnc(CNC(=O)c2ccc(OC)cc2OC)n1C,-18.4
16,O=C(O)CC1OCC=C2CN3CCC45C6=CC(=O)C(=O)C([N+](=O)[O-])=C6NC4C1C2CC35 (centres unmarked),10.1
17,CN1CCN(c2ccc(S(=O)(=O)N3CCCCC3)cc2NC(=O)Cc2c(F)cccc2Cl)CC1,-21.8
18,Cn1c(O)c(C=NCCN2CCN(C(=O)Nc3ccccc3)CC2)c(=O)n(C)c1=O,13.1
19,Cc1cccc(CCNc2nc3ccc(C)cc3n3cnnc23)c1,17.3

row,SMILES,"hERG current change (%, negative = inhibition) at 10uM [%]"
1,CCCCN(CC)CCCNC(=S)Nc1ccc2nc3n(c(=O)c2c1)CCCCC3,-11.9
2,CC1CC(C)CN(S(=O)(=O)N2CCCC(C(=O)NC(C)c3ccccc3)C2)C1 (centres unmarked),3.1
3,CCC(C(=O)NC(C)(C)C)N(Cc1ccco1)C(=O)CNS(=O)(=O)c1ccc(OC)cc1 (centres unmarked),7.49
4,CCOC(=O)C1(Cc2cccc(OC)c2)CCN(Cc2csc(C(C)=O)c2)CC1,-41.1
5,N#Cc1ccccc1/C=N/Nc1nc(-c2ccccc2)c2cc(Br)ccc2n1,-67.4
6,O=C(COc1cc(F)ccc1[N+](=O)[O-])Nc1ccc2c(c1)OCO2,1.25
7,CN1CCN(C(=O)c2ccc3c(c2)NC(=O)/C(=C/c2ccccc2)S3)CC1,-16
8,O=C1CC(NS(=O)(=O)c2ccc3ccccc3c2)CN1c1ccccc1 (centres unmarked),-0.798
9,O=C(CCC(=O)N1CCN(Cc2ccc(F)cc2)CC1)Nc1nnc(C2CCCCC2)s1,6.92
10,CCNS(=O)(=O)c1ccc(NC(=O)Nc2cccc(OC)c2)cc1,8.01
11,COc1ccc(CCNC(=O)CSc2nnc3ccc(-c4ccccn4)nn23)cc1,-51.6
12,COc1ccc(N2CCN(C(CNS(=O)(=O)c3ccccc3)c3ccccc3)CC2)cc1 (centres unmarked),-22.5
13,O=S(=O)(NCC(c1ccco1)N1CCN(c2ccc(F)cc2)CC1)c1ccc(F)cc1 (centres unmarked),-0.721
14,O=C(Nc1cccc(S(=O)(=O)N2CCCCCC2)c1)C1CCC1,-57.4
15,O=C(NCCc1nc2ccccc2[nH]1)/C(=C/c1ccc2c(c1)OCO2)NC(=O)c1ccccc1Cl,-80.6
16,Cc1ccc(SC2=C(C(=O)O)CCCC2)cc1,4.25
17,Cc1cccc(-c2nnc(SCC#N)n2C)c1,13.2
18,COc1ccccc1N1CCN(c2ccc([N+](=O)[O-])cn2)CC1,0.823
19,COc1ccccc1/C=C1/C(=O)N(c2ccc([N+](=O)[O-])cc2)N=C1C,12.7

row,SMILES,"hERG current change (%, negative = inhibition) at 10uM [%]"
1,CCCn1c(SCc2ccc(Cl)cc2)nc2c1c(=O)[nH]c(=O)n2C,0.36
2,COc1ccc(C(=O)C2CCCN(C(=O)c3cc(C(C)C)no3)C2)cc1F (centres unmarked),-56.9
3,COc1ccc(N2CCN(C(=O)CN=C3NS(=O)(=O)C(c4ccc(C)cc4)=C3C)CC2)cc1,-5.05
4,C=CCn1c(SCC(=O)N(CC)C2CCS(=O)(=O)C2)nc2ccccc2c1=O (centres unmarked),-79.2
5,C=CCn1c(SCC(=O)Nc2ccc(NC(=O)c3ccco3)c(OC)c2)nnc1-c1ccncc1,-6.37
6,O=C(CCS(=O)(=O)c1ccc(Cl)cc1)N1CCN(c2ccc(F)cc2)CC1,-76.1
7,CC(C)=CC(=O)N1CCC(N2CCC(C(=O)N3CCOCC3)CC2)CC1,28.3
8,N#Cc1ccc(CN2CCN(CC(=O)Nc3ccccc3C(=O)NC3CC3)CC2)cc1,-77.9
9,CCOC(=O)c1ccc(NC(=O)CN2C(=O)C(C)SC(C)C2=O)cc1 (centres unmarked),8.95
10,CC1Cc2cc(S(=O)(=O)N3CCCC(C(=O)N4CCCCC4)C3)ccc2N1C(=O)C1CC1 (centres unmarked),-4.84
11,Cc1ccc(C(=O)NC(=S)Nc2ccccc2C)cc1,-0.104
12,CCOC(=O)c1sc(NC(=O)CCCn2nc([N+](=O)[O-])c(Cl)c2C)c(C(=O)OCC)c1C,-3.72
13,CCOC(=O)Cc1csc(NC(=O)COc2ccccc2OCC)n1,-24.2
14,CCOc1cccc(CN2CCCC(C(=O)Nc3cccc(-n4cccn4)c3)C2)c1 (centres unmarked),-56.3
15,CCOC(=O)c1nc(C)n(-c2cc(OC)c(Cl)cc2Cl)n1,5.95
16,O=C(CN1C(=O)C2CCCCC2C1=O)Nc1ccc(OC(F)F)c(Cl)c1 (centres unmarked),-2.68
17,C/C=C(\C)CN1CCC(Oc2cc(C(=O)NC3CC3)ccc2OC)CC1,-64.5
18,CC(C)(C)c1cc[n+](C2=C([O-])c3ccccc3C(=O)/C2=N\S(=O)(=O)c2cccs2)cc1,-44
